High-throughput results as filed in PubChem BioAssay.
Lamin A splicing – qHTS Assay for Modulators of Lamin A Splicing; HeLa LMNA splicing GFP/RFP minigene ratio, 48 h; Potency, µM (doses to about 46.1 µM), usual class: inhibitors; 200,000 compounds, 0.01% hits; active = well fitted inhibition curve with a large enough effect in the signal ratio, with a control signal flat, not every such curve was filed as active; inconclusive = small, poorly fitted or top-dose-only effect, or effect the other way, or a change in a side signal; the % refers to the signal ratio
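S3 HeLa cells stably expressing lamin A-EGFP splicing minigene plus DsRed2, 600 cells/well, 48 h compound exposure at 37C. Laser-scanning cytometry; analysed as GFP (500-530 nm)/RFP (575-640 nm) total intensity ratio; 0.5% DMSO vehicle.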
HttQ103 aggreg – qHTS Multiplex Assay to Identify Dual Action Probes in a Cell Model of Huntington: Aggregate Formation (GFP). AID 1688, 2009. PC12 HttQ103-GFP aggregates, Acumen cytometry, 40 h. Potency, µM (series often up to 46.1 µM), usual class: inhibitors. 220,000 compounds, 1.1% hits; active = well fitted curve in the direction sought with a large enough effect; inconclusive = small, poorly fitted or top-dose-only effect, or another doubt; inactive = no such curve, though single readings can be large; an effect the other way counts as inactive or inconclusive; also: nearly all actives have a fitted effect of over 60% in size
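Huntingtin Q103 exon 1–GFP aggregates in induced PC12 cells (100 nM tebufenozide) were quantified by cytometry from lysates, with compounds dosed in titration.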
ALDH1A1 block – qHTS Assay for Inhibitors of Aldehyde Dehydrogenase 1 (ALDH1A1); Purified ALDH1A1, NADH fluorescence, propionaldehyde substrate; Aldehyde dehydrogenase 1A1 (Homo sapiens), P00352; 220,000 compounds, 7.3% hits; Potency, µM (doses to about 75.3 µM), most hits filed as inhibitors; AID 1030, 2008
HPGD block – qHTS Assay for Inhibitors of HPGD (15-Hydroxyprostaglandin Dehydrogenase); 150,000 compounds, 4.3% hits; purified HPGD, NADH fluorescence kinetic, PGE2 substrate; 15-hydroxyprostaglandin dehydrogenase [NAD(+)] (Homo sapiens), P15428; Potency, µM, hits mostly inhibitors; AID 894, 2007
Target sequence (P15428 whole entry, looked up): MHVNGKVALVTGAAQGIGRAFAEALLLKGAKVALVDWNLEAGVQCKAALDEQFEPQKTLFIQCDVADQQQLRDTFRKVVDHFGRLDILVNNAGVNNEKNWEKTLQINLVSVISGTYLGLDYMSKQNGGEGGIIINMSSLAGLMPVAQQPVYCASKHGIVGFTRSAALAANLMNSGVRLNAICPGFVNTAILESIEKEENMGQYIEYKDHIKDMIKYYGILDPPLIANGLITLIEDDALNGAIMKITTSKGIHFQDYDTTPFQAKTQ
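20 nM HPGD preincubated 15 min at room temperature with compound in 50 mM Tris-HCl pH 8, 0.01% Tween 20. Started with 1 mM NAD+ and 30 uM prostaglandin E2; NADH fluorescence (360/450 nm) read 5 times over 30-s intervals, last minus first.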
HTT ATP protect – qHTS Multiplex Assay to Identify Dual Action Probes in a Cell Model of Huntington: Cytoprotection (ATP); PC12 HTT-Q103 induced, cytoprotection, ATP luminescence, 40 h; Potency, µM (highest dose often 56.4 µM), usual class: activators; 230,000 compounds, 0.14% hits; AID 1471, 2008; active = well fitted curve in the direction sought with a large enough effect; inconclusive = small, poorly fitted or top-dose-only effect, or another doubt; inactive = no such curve, though single readings can be large; an effect the other way counts as inactive or inconclusive; also: nearly all actives have a fitted effect of over 45% in size
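Huntington model: PC12 line, ecdysone-inducible HTTQ103 exon1–GFP, tebufenozide 100 nM. Test articles in a dose series. Endpoint luminescence from cellular ATP.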
JMJD2E inh – qHTS Assay for Inhibitors of Human Jumonji Domain Containing 2E (JMJD2E); 230,000 compounds, 1.6% hits; Lysine-specific demethylase 4E (Homo sapiens), B2RXH2; JMJD2E catalytic domain, FDH-coupled NADH fluorescence (FDH is formaldehyde dehydrogenase); Potency, µM (titrated, usually from 57.1 µM), most hits filed as inhibitors; AID 2147, 2009; also: nearly all actives have a fitted effect of over 50% in size
Target sequence (B2RXH2 1-337 limits assumed): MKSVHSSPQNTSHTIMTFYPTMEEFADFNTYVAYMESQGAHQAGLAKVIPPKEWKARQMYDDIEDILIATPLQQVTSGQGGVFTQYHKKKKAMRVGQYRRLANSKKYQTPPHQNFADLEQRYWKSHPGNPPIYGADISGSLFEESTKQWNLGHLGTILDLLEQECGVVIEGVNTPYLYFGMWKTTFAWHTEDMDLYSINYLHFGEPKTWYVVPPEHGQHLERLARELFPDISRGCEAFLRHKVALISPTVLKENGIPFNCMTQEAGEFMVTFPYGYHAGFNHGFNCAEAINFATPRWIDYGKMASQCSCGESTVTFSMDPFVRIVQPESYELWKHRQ
A number is an active result; . = inactive; ? = inconclusive; / = no result given; ! = not active in a repeat; [ ] = another dose, or the depositor's remark. In the library only some 9.2% were active in any assay of this set; here they are far more common. Unless noted, calls follow the shape of the dose curve; as a rule, active = well fitted inhibition curve with a large enough effect (not every such curve was filed as active); inconclusive = small, poorly fitted or top-dose-only effect, or another doubt; inactive = no such curve, though single readings can be large or run the other way.

SMILES | Lamin A splicing | HttQ103 aggreg | ALDH1A1 block | HPGD block | HTT ATP protect | JMJD2E inh
COc1ccc(OCC(=O)NNc2c3ccccc3nc3ccccc23)cc1 | ? | 11µM | . | . | .[10 µM] | ?
COc1cccc(C(=O)N2CCN(Cc3cccc(F)c3)CC2)c1 | . | . | 18µM | . | .[10 µM] | ?
COc1ccc(C(C#N)c2ccc(=O)[nH]n2)cc1 (stereo not drawn) | . | ? | ? | / | . | .
Cc1ccc(S(=O)(=O)N2CCCOC2CNC(=O)C(=O)NCc2ccncc2)cc1 (stereo not drawn) | . | . | ? | . | .[10 µM] | .
Cc1cc(-c2n[nH]c(=S)n2/N=C/c2c[nH]c3ccccc23)n[nH]1 | / | .[9.22 µM] | ? | / | .[10 µM] | .
COc1ccc(/C=N/NC(=O)CCC(=O)Nc2ccccc2)cc1OC | . | . | . | . | .[10 µM] | .
CCOC(=O)c1ccccc1NC(=O)c1c(O)c2ccccc2n(CC)c1=O | ? | ? | . | . | ? | ?
CCC1=C2CC[C@H]3C(=O)N(c4ccccc4)C(=O)[C@H]3[C@H]2[C@@]2(Cc3ccccc3)C(=NCC3CC3)OC(=O)N2C1=O | / | / | . | . | . | .
Cc1csc(NC(=O)c2nc(-c3ccccc3)n(-c3ccccc3)n2)n1 | ? | . | 14µM | . | . | .
O=C(OCC(=O)c1ccc(Cl)s1)c1ccccn1 | . | . | ? | . | .[1.9 µM] | .
COc1ccc(C2=NN(CC(=O)NCCc3ccc(OC)c(OC)c3)C(=O)CC2)cc1 | . | / | / | / | / | /
Cc1ccc(C(=O)c2cncc(Br)c2)cc1 | . | 14µM | . | . | . | .
COc1ccc(N2CCN(C(=O)/C=C/c3ccco3)CC2)cc1 | ? | ? | 22µM | / | . | .
NS(=O)(=O)c1ccc(CCNC(=O)CSc2nc3ccccc3c(=O)n2CCN2CCOCC2)cc1 | / | . | . | / | . | .
NC(=O)COC(=O)c1cc([N+](=O)[O-])ccc1NCCO | / | .[9.22 µM] | 20µM | / | .[10 µM] | .
Oc1ccc(C2C(c3ccccc3)=NN=C(c3ccccc3F)N2O)c(O)c1 (stereo not drawn) | ? | . | 8.91µM | . | / | .
CCOc1ccc(Nc2nc(Cc3nnc(SCC(=O)c4ccc(C)c(C)c4)o3)cs2)cc1 | ? | 10µM | . | . | . | .
Cc1ccc(S(=O)(=O)NCC(=O)N(CC(=O)NCc2ccco2)Cc2ccco2)cc1 | . | .[9.22 µM] | 8.9µM | / | .[10 µM] | .
CN(C(Cc1ccc(OS(=O)(=O)c2cccc3cnccc23)cc1)C(=O)N1CCN(c2ccccc2)CC1)S(=O)(=O)c1cccc2cnccc12 (stereo not drawn) | / | / | 14µM! | / | . | /
CCOc1ccc(C(=O)CSc2nnc(C3CC3)n2C)cc1 | . | . | 7.9µM | . | .[10 µM] | .
COc1cccc(/C=N/n2c(C)nc3ccccc32)c1OC | ? | 12.6µM | ? | . | .[10 µM] | .
Cc1nnc(NC(=O)C2c3ccccc3Oc3ccccc32)s1 | ? | ? | . | 22µM | .[10 µM] | .
Cc1ccccc1CN1C(=O)c2ccccc2S(=O)c2ccc(C(=O)NCc3ccc(Cl)cc3)cc21 (stereo not drawn) | . | / | / | / | / | /
O=[N+]([O-])/C(C(Cl)=C(Cl)Cl)=C(\Nc1ccc(F)cc1)n1cncn1 | ? | . | 13µM | 28µM | . | ?
Nc1nc(SCc2ccccc2Cl)cc(C(=O)O)n1 | / | / | .[13.5 µM] | . | .[10 µM] | /
SMILES | Lamin A splicing | HttQ103 aggreg | ALDH1A1 block | HPGD block | HTT ATP protect | JMJD2E inh
O=C(NNc1c(Cl)cccc1Cl)c1cccs1 | / | .[9.22 µM] | 25µM | / | .[10 µM] | .
COC(=O)CS | / | / | . | . | . | /
Cc1ccc(C(=O)/C=C/NCc2ccc(F)cc2)cc1 | . | . | 14µM | . | .[10 µM] | .
Cc1cccc(NC(=S)NNC(=O)c2ccc3c(c2)OCO3)c1 | . | . | ? | . | / | .
O=C(c1ccco1)N(CCC(c1ccccc1)c1ccco1)Cc1ccc(F)cc1 (stereo not drawn) | ? | . | 14.1µM | . | . | .
Cc1ccc(-c2nc3cnccn3c2Nc2ccc3c(c2)OCO3)o1 | . | . | 14.1µM | . | .[10 µM] | .
CSc1ccc(C(=O)C2CCCN(C(=O)c3ccsc3)C2)cc1 (stereo not drawn) | / | .[9.22 µM] | 5µM | / | .[10 µM] | .
COc1ccc(NC(=O)N2CC[C@@]3(CCCN(C(=O)c4cnccn4)C3)C2)cc1 | / | / | . | . | . | /
O=C(Cn1nc(-c2cccc(Cl)c2)ccc1=O)Nc1ccc(C(=O)NC2CC2)cc1 | . | .[9.22 µM] | . | / | .[10 µM] | .
COc1ccc(CNC(=O)CCSCc2ccccc2C)cc1 | / | . | 3.98µM | / | . | .
COc1cccc(N2CC(NC(=O)c3cc4ccccc4o3)CC2=O)c1 (stereo not drawn) | . | / | / | / | / | /
O=C(CNC(=O)c1ccc(Cl)cc1)OCc1cc(=O)n2nc(C3CC3)sc2n1 | . | / | / | / | / | /
CCOc1ccc(-c2cc(C(=O)N/N=C/c3ccc(O)c(OC)c3)[nH]n2)cc1 | / | / | ? | . | / | /
O=C(O)c1ccc(CSc2nnc(COc3ccc(Cl)cc3Cl)o2)cc1 | . | . | ? | 5µM | . | .
O=C(c1ccc2nc(N3CCCCC3)sc2c1)N1CCN(c2ccccn2)CC1 | . | . | 28µM | ? | . | ?
